Compounds with a hit are over-represented: about 3.8% of the library has one in this group of screens.
HSP90 refold inh: HSP90 refolding inhibition in rabbit reticulocyte lysate. luciferase refolding luminescence, 3 h. inhibition, % at 5.6 µM. 0.91% of 290,000 active. AID 1789;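 active means inhibition above the screen-wide mean plus 3 SD, computed separately per campaign, cut at about 16% in these data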;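 further: 0% = DMSO wells and 100% = 60 µM geldanamycin wells; inhibitors lower the luminescence because luciferase stays unfolded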
Hsp70 act: transcriptional activators of Hsp70 | activation, % at 10 µM | HeLa Hsp70 promoter luciferase reporter, luminescence; scaled: vehicle 0, proteasome-inhibitor control 100% | 0.04% of 200,000 active;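 active means activation above the mean across all tested compounds plus 3 SD, cutoff set per campaign, cut at about 5.5% in these data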;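 further: 100% = MG132 at 30 µM as the positive control and 0% = DMSO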
HSF-1 act: increases HSF-1 driven luciferase reporter signal; NIH3T3-HGL HSF-1 luciferase reporter, MG132, 8 h; 100% = twice DMSO control signal; activation, % at 9 µM; 1.7% of 300,000 active;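 active means mean replicate activation of at least 50% with a set share of replicates each reaching 50%; inconclusive means only one of those two conditions met; inactive means mean below 50% and too few replicates reaching it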;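 further: 0% = median of the neutral control wells and 100% = twice that signal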
HSF1 inh: HSF1 inhibition. 0.77% of 300,000 active. NIH3T3-HGL HSE-luciferase, MG132-induced, luminescence 8 h; active compounds read low. activity change, negative = inhibition, % at 7.5 µM (by protocol);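 active means more than half of replicate wells show activity change below -50%, luminescence cut by over half; inconclusive means some wells, but at most half, below -50%; inactive means no replicate well below -50%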;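 further: luciferase reports HSF-1 transcriptional activity via heat shock element; 0% = median of DMSO wells and -100% = zero luminescence signal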
NALP1 yeast inh: NALP1 inhibition. S. cerevisiae NALP1/ASC/caspase-1 growth, X-gal OD620, 72 h. inhibition, % at 10 µM. 0.61% of 280,000 active; in the data active means inhibition mostly above about 24%, no sharp cut-off; inactive means mostly below about 32%
pCIP destab: compounds decreasing mouse p/CIP protein stability; Q05BA5; F442A p/CIP-EGFP cells, EGFP fluorescence, 16 h; decrease of EGFP signal, % at 10 µM; 0.01% of 290,000 active;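 active means EGFP signal decrease of at least 30% at 10 µM or well 3 SD below plate mean, unless failing retest; inactive means the rest, including hits failing retest or dose response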
An asterisk follows results filed as active.

COc1ccc(F)cc1S(=O)(=O)NCC(=O)NCc1cc(=O)n(C)c(=O)n1C was read as HSP90 refold inh 2, HSF-1 act -7, HSF1 inh -6, NALP1 yeast inh 13 and pCIP destab -12.
CCOC(=O)c1ccc(N=c2sc(C(=O)OC)cc(=O)n2Cc2ccco2)cc1 was read as HSP90 refold inh 8, Hsp70 act 1, HSF-1 act 107*, HSF1 inh 89, NALP1 yeast inh 26 and pCIP destab -4.
`COc1cccc(NC(=O)COc2ccccc2C(N)=O)c1` gave HSP90 refold inh 0, Hsp70 act 1, HSF-1 act 71*, HSF1 inh 27, NALP1 yeast inh -1 and pCIP destab -2.
Clc1ccc(-c2cccs2)nn1 was read as HSP90 refold inh 0, Hsp70 act 0, HSF-1 act -17, HSF1 inh -7, NALP1 yeast inh -11 and pCIP destab -6.
`O=C(O)c1cc(N/N=C/c2ccc(-c3ccccc3)cc2)ccc1Cl` gave HSP90 refold inh 29*, HSF-1 act -4, HSF1 inh -12, NALP1 yeast inh 8 and pCIP destab -5.
O=C(NCCc1csc(-c2ccccc2)n1)c1c(F)cccc1F was read as HSP90 refold inh 41*, Hsp70 act 0, HSF-1 act -1, HSF1 inh -9, NALP1 yeast inh 18 and pCIP destab -11.
`O=C(O)CCNS(=O)(=O)c1ccccc1Br` gave HSP90 refold inh -6, Hsp70 act 0, HSF-1 act 19, HSF1 inh 4, NALP1 yeast inh -3 and pCIP destab -10.
Screening CC(=O)Nc1cccc(-c2cn3ccc(C)cc3n2)c1 returned HSP90 refold inh 2, Hsp70 act 0, HSF-1 act 47, HSF1 inh 19, NALP1 yeast inh 14 and pCIP destab 11.
Cc1cccc2nc(COc3ccc(-c4ccccc4)cc3)cn12 was read as HSP90 refold inh 1, Hsp70 act 0, HSF-1 act 65*, HSF1 inh 32, NALP1 yeast inh 0 and pCIP destab -1.
CCC(C)Nc1nc(Cl)nc(N(C#N)CN2C(=O)c3ccccc3S2(=O)=O)n1 (stereo not drawn) was read as HSP90 refold inh -3, Hsp70 act 0, HSF-1 act 76*, HSF1 inh 54, NALP1 yeast inh 17 and pCIP destab 0.
Screening CCCN(CC(=O)Nc1ccccc1C)C(=O)C1CC(=O)N(Cc2ccccc2)C1 (stereo not drawn) returned HSF-1 act 30 and HSF1 inh 2.
For COc1ccc(CC2(CO)COc3ccccc3C2=O)cc1 (stereo not drawn) the results were HSF-1 act 15 and HSF1 inh -12.
For Oc1ccccc1CNc1ccc(OC(F)(F)F)cc1 the results were HSP90 refold inh -5, Hsp70 act 0, HSF-1 act -64, HSF1 inh -60*, NALP1 yeast inh 8 and pCIP destab -3.
For Cc1c(Cl)c(C(=O)N2CCCC2)nn1C the results were HSP90 refold inh 2, Hsp70 act 0, HSF-1 act -3, HSF1 inh -8, NALP1 yeast inh 27 and pCIP destab -12.
`NC(=O)/C=C\C(=O)Nc1cccc(C(F)(F)F)c1` gave HSP90 refold inh -1, Hsp70 act 0, HSF-1 act 41, HSF1 inh 11, NALP1 yeast inh 61* and pCIP destab -6.
For O=C(/C=C/c1c(F)cccc1Cl)Nc1ccncc1 the results were HSP90 refold inh 2, Hsp70 act 0, HSF-1 act 69*, HSF1 inh 42, NALP1 yeast inh 42 and pCIP destab -1.
Screening CNC(=S)N(C1=NCC(c2ccc([N+](=O)[O-])cc2)S1)c1ccccc1 (stereo not drawn) returned HSP90 refold inh 11, HSF-1 act inconclusive, HSF1 inh 27, NALP1 yeast inh 23 and pCIP destab -17.
Screening O=C(/C=C\c1ccccc1[N+](=O)[O-])Nc1ccccc1 returned HSP90 refold inh -2, Hsp70 act 0, HSF-1 act 30, HSF1 inh 45, NALP1 yeast inh -7 and pCIP destab -2.
For CN(C)S(=O)(=O)c1cccc(NC(=O)c2ccc3c(c2)S(=O)(=O)N=C2CCCCCN23)c1 the results were HSF-1 act -4 and HSF1 inh -6.
O=C(N[C@@H](Cc1ccccc1)c1nc2ccccc2[nH]1)c1cc([N+](=O)[O-])ccc1Cl was read as HSP90 refold inh 1, Hsp70 act 0, HSF-1 act 23, HSF1 inh 6, NALP1 yeast inh 25 and pCIP destab -10.
`O=C(Nc1cccc(Cl)c1)C1CCCN(S(=O)(=O)c2ccc(F)cc2)C1` (stereo not drawn) gave HSP90 refold inh -2, Hsp70 act 0, HSF-1 act 89*, HSF1 inh 44, NALP1 yeast inh 0 and pCIP destab -2.
Screening O=C(CSc1ncn[nH]1)c1cccc([N+](=O)[O-])c1 returned HSP90 refold inh 2, Hsp70 act 0, HSF-1 act 127*, HSF1 inh 77, NALP1 yeast inh 31 and pCIP destab -3.
Screening O=c1c(Cl)c(NCCCO)cnn1-c1nc2ccccc2[nH]1 returned HSP90 refold inh 4, Hsp70 act 1, HSF-1 act 63*, HSF1 inh 54, NALP1 yeast inh -14 and pCIP destab -7.
Cc1ccc(C)c(S(=O)(=O)N2CCCC2CNC(=O)C(=O)NCc2cccs2)c1 (stereo not drawn) was read as HSF-1 act -2 and HSF1 inh -5.
`Cc1cc(C(=O)Nc2sc3c(c2C#N)CCC(C)C3)cs1` (stereo not drawn) gave HSP90 refold inh -6, Hsp70 act 0, HSF-1 act 74*, HSF1 inh 23, NALP1 yeast inh 14 and pCIP destab 3.
For Cc1ccc(/C=C/C(=O)Nc2ncc(C)s2)o1 the results were HSP90 refold inh 4, Hsp70 act 0, HSF-1 act 46, HSF1 inh 31, NALP1 yeast inh 19 and pCIP destab -6.
For N#CC(C#N)=C1NC2(CCCCC2)Cc2ccccc21 the results were HSP90 refold inh 2, HSF-1 act 2, HSF1 inh 1, NALP1 yeast inh 6 and pCIP destab -18.
Screening CC(C)NC1=C(Cl)C(=O)c2ccccc2C1=O returned HSP90 refold inh 10, Hsp70 act 0, HSF-1 act 70*, HSF1 inh 51, NALP1 yeast inh 10 and pCIP destab 0.
For COc1ccc(/C=C/C(=O)Nc2cc(=O)n(C)c(=O)n2C)cc1 the results were HSP90 refold inh -4, Hsp70 act 0, HSF-1 act 60*, HSF1 inh 27, NALP1 yeast inh 12 and pCIP destab 5.
